# Screening data deposited in PubChem BioAssay by National Center for Advancing Translational Sciences (NCATS).
# Only a selection was taken, and hits are over-represented in it overall.
# Pf Dd2 inh – Plasmodium falciparum Dd2 growth inhibition; P. falciparum Dd2 growth, SYBR Green, 72 h; Potency, µM (top dose mostly 28.9 µM), for the others: at the highest dose activity, negative = inhibition, actives largely listed as inhibitors; 120,000 compounds, 4.3% hits; AID 1347417; active = well fitted inhibition curve with a large enough effect;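 note: plate controls were DMSO vehicle for no effect and reference drug for full effect; nearly all actives have a fitted effect of over 65% in size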
#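 Readout: SYBR Green fluorescence, 485 nm excitation, 535 nm emission, after ~16 h lysis at 37C. Before that, Dd2-infected red cells (2.5% hematocrit) grew 72 h with compound, 29 uM top final concentration.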
# * marks the source's active call; other numbers are inactive results; i = inactive; [ ] = remark or other dose. Potency is the fitted concentration of half-maximal effect.
SMILES,Pf Dd2 inh
COc1ccccc1NC(=O)C1=C(C)Nc2c(C(=O)Nc3ccc(F)cc3)cnn2C1c1ccc(Cl)cc1 (configuration not stated),8.91µM*
COc1cc(=O)n2c(c1C(=O)Nc1ccccc1C)CCCC2,19.1%
COc1ccc(C2NC(=O)N(CC(=O)NC(C)C)C3=C2C(=O)OC3)cc1 (configuration not stated),-4.0%
COc1ccc(-c2ccc(CN)cc2)cc1,-12.4%[44.1 µM]
Cc1cccc(CNC(=O)Cn2c(C)ccc(NS(C)(=O)=O)c2=O)c1,-3.6%
CC1=NOC2(CCCN(C(=O)c3ccccn3)C2)C1 (configuration not stated),10.8%[44.1 µM]
CS(=O)(=O)c1oc(-c2ccc(F)cc2)nc1S(=O)(=O)c1ccc(Cl)cc1,10.0%
O=C1CC(c2ccccc2)N(C(=O)CNC(=O)c2c[nH]c3ccccc23)CCCCCN1 (configuration not stated),i
COc1ccc(C(=O)NC2CCN(c3cc(C(F)(F)F)ncn3)CC2)c(C)c1,24.5%
CC12CN3CC(C)(CN(C1)C3c1ccc(OCc3ccccc3)cc1)C2=O (configuration not stated),23.2%
Cc1nn(-c2ccc(F)cc2)c(Oc2cccc(F)c2)c1CCC(=O)N(C)C(C)C,-17.7%
Cn1cc(-c2cnc3[nH]cc(CC(=O)NCc4ccncc4)c3c2)cn1,3.98µM*
Cc1cccn2c(=O)c3cc(C#N)c(=O)n(-c4nnc(SCc5ccc(Cl)cc5)s4)c3nc12,8.91µM*
CCc1[nH]c2c(CNC(=O)C(C)O)cc(C)cc2c1C (configuration not stated),-6.1%
O=C1COCC2(CN1Cc1cccc(OC(F)(F)F)c1)CN(c1ccccn1)C2,i
Cc1ccc(OCC(=O)N2CCCC(c3nn(C)c(=O)n3C(C)C)C2)cc1 (configuration not stated),-21.9%
CCCCn1c(SCC(=O)NCc2ccc(C)cc2)nc2c(sc3ccccc32)c1=O,46.0%
O=C1Nc2ccc(-c3ccc4c(c3)OCO4)cc2C(=O)N2CCN(C(=O)C3CCCC3)C[C@@H]12,i
CCOC(=O)c1ccccc1NC(=O)CN1C(=O)NC2(CCCCC2)C1=O,-10.7%
Cc1ccn2c(C(=O)NCc3cccnc3N3CCN(C)CC3)c(C)nc2c1,-9.9%
CC(C)(C)c1ccc(C(=O)Nc2ccc(NC(=O)c3ccc(Cl)c(Cl)c3)cc2)cc1,11.1%
COc1ccc(NC(=O)N2CC(C(=O)N(C)C)C3(CCOCC3)C2)c(OC)c1 (configuration not stated),7.5%
O=C(NC1CC(c2nnc(CO)n2C2CC2)C1)c1scc2c1OCCO2 (configuration not stated),-24.1%
C[S+](=O)([O-])N1Cc2ccccc2OC2(CCN(C(=O)c3cccc4[nH]ccc34)CC2)C1,-28.9%
Cn1cccc1C(=O)N1CCCN(C(=O)C2CC2)C(c2ccccc2)CC(=O)NCC1 (configuration not stated),-3.0%
SMILES,Pf Dd2 inh
CC(=O)N1CCC2(CC1)CN(C(=O)NC(C)C)Cc1ccccc1O2,9.3%
O=C(c1ccccc1)N1CCC(n2cc(-c3nc(-c4ccccc4)no3)nn2)C1 (configuration not stated),-0.2%
CCCc1noc(-c2cccn3c(CNC(=O)c4ccc(C)cc4)nnc23)n1,12.6µM*
COc1ccc(-c2noc(C(=O)O)c2[C@@H](C)NC(=O)CC(C)C)cc1,25.8%[44.1 µM]
COc1ccc(Cl)cc1NC(=O)Cn1cnc2sc(C)c(S(=O)(=O)N3CCN(c4ccccc4OC)CC3)c2c1=O,10µM*
Cc1ccc(CN2C[C@]34C=C[C@H](O3)C(C(=O)N(C)Cc3ccsc3)C4C2=O)cc1C (some centres not stated),-15.6%
O=C(c1ccccc1)N1CC2(CCCCN2Cc2cccnc2)Cc2ccccc21 (configuration not stated),10µM*
O=C(c1ccc2nccn2c1)N1CCN(c2cnccn2)CC1,-7.5%
O=C(NCc1cccs1)c1nc(-c2ccc(F)cc2)c2ccccn12,-22.3%
Brc1ccc(-c2nc3ccccn3c2Nc2ccc3c(c2)OCCO3)o1,12.6µM*
CC1(C)CC(NC(=O)c2cc(Cn3cnc4ccccc43)[nH]n2)CC(C)(C)N1,-3.6%
Cc1ccc(C(=O)N2CCC3(CC2)CCN(Cc2cccs2)c2ccccc2O3)cc1,-17.0%
N#Cc1cccc(-c2cn3c(n2)N(C(=O)c2ccco2)CCC3)c1,-17.3%
CCOCc1nc(C2CCCN(C(=O)NC3CCCC3)C2)no1 (configuration not stated),-4.0%
COc1ccc(-n2nc(C)c([C@@H]3C=C[C@@H](NC(=O)NC4CCCCC4)C3)c2C)cc1,15.8µM*
CC(C)(C)c1ccc(-c2cc(C[C@H]3CNCC[C@H]3CC(=O)O)no2)cc1,-18.4%[44.1 µM]
COc1ccc(CN2CC3(C2)C(=O)N(Cc2ccc(C)o2)C(=O)[C@@H]2C[C@@H](O)CN23)c2ccccc12,10µM*
O=C(c1cccc(Cl)c1)N1CCc2nc(C3CC3)nc(-c3ccc(O)cc3)c2CC1,5.01µM*
Cc1cc(C(F)(F)F)nc(CCNc2cc(C3CC(N)C3)nc(N)n2)n1 (configuration not stated),-21.0%
O=C(O)C1CCCN(Cc2ccccc2OCCCN2CCOCC2)C1 (configuration not stated),-1.0%
COc1ccc(-c2n[nH]c3c2CC(=O)N(CCOc2ccccc2)C3)cn1,-16.8%[44.1 µM]
COCCOCc1nc(C2CCN(C(=O)Nc3ccc(OC)c(OC)c3)CC2)no1,6.2%
CCOc1ccc(C(=O)NCCSc2c(C)[nH]c3ccccc23)cc1OCC,-28.1%
Cc1nc(CN2C[C@H](C(=O)Nc3ccc(F)cc3)C[C@@H]2c2ccc(F)cc2)cs1,-25.9%[44.1 µM]
Cc1ccc(N(CC(O)Cn2c3ccccc3c3ccccc32)S(=O)(=O)c2ccc(F)cc2)cc1 (configuration not stated),12.6µM*
SMILES,Pf Dd2 inh
CN(C)C(=O)c1cccnc1OC1CCN(S(=O)(=O)c2cccc(C(F)(F)F)c2)C1 (configuration not stated),-12.9%
COc1ccccc1N1CCN(C(=O)C[C@@H]2O[C@H](CNC(=O)c3ccc(N(C)C)cc3)[C@@H](O)[C@H]2O)CC1,i
CCCCNC(=O)Cc1csc2nc(C)c(-c3cc(C)n(-c4ccccc4CC)n3)c(=O)n12,-9.0%
Cc1ccccc1OCCn1cc(C(=O)c2ccco2)c2ccccc21,1.26µM*
O=C(c1ccccn1)N1CCC(N2CCOC2=O)CC1,92.8%[44.1 µM]
CCCCNC(=O)C1CC(=O)N(c2n[nH]c3cccc(F)c23)C1 (configuration not stated),-7.2%
COc1ccc(F)c(-c2nc(CN3CCN(S(N)(=O)=O)CC3)c(C)o2)c1,-1.1%
O=C1[C@@H]2C[C@@H](CN2Cc2ccc(C(F)(F)F)cc2)Oc2ccccc2N1Cc1cccnc1,i
N#Cc1ccc(CN2CCC3(CC2)CC(=O)Nc2ccccc2O3)cc1,i
C1CC2(CCN1)CC(OCC1CC1)CCO2 (configuration not stated),24.6%
COc1ccc(Cn2c(C3CCN(C(=O)c4ccc(OC)c(F)c4)CC3)n[nH]c2=O)cc1,-18.1%
Cc1ccc(C)c(N(C)C(=O)C2CCN(c3ncnc4c3nc3n4CCCCC3)CC2)c1,8.91µM*
CC(=O)N1CCc2cc(Br)cc(S(=O)(=O)N3CCN(c4cccc(C(F)(F)F)c4)CC3)c21,10µM*
